Consider 20 molecules from PubChem BioAssay (NCI).

The panel holds about 83,000 compounds, 20% with a hit somewhere; the sample as a whole holds those more often.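 Each cell line was grown in a 96-well plate and treated with one concentration of compound for 48 hours. Values below 10 were considered active.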 Unmarked numbers belong to inactive results. Activity calls are given as the source filed them.

Some test systems named below: RPMI-8226 leukemia; OVCAR-8 ovarian; OVCAR-5 ovarian; OVCAR-4 ovarian; IGROV1 ovarian; OVCAR-3 ovarian; HS 578T breast; NCI/ADR-RES ovarian; SK-OV-3 ovarian.
Assay in all cases: NCI-60 one-dose screen, 48 h (100 = growth as untreated, 0 = no growth, -100 = all killed)
Common to all, as to details: 10 µM

On to `CS(=O)(=O)Nc1ccc(-c2ccc3c(c2)ncn3-c2ccc(NC(=O)Nc3ccc(Cl)c(C(F)(F)F)c3)cc2)cc1`, for which the growth is -28.6% (active) with RPMI-8226 leukemia; -34.8% (active) with OVCAR-8 ovarian; -84.9% (active) in the test with OVCAR-5 ovarian; -47.2% (active) in the test on OVCAR-4 ovarian; -43.1% (active) in the test on IGROV1 ovarian; -54.3% (active) with OVCAR-3 ovarian. Besides, the figures for the growth with HS 578T breast and in the test with NCI/ADR-RES ovarian were -33.2% (active) and -1.05% (active), respectively.
Take `O=C(c1ccc([N+](=O)[O-])c([N+](=O)[O-])c1O)n1[nH]c(=O)c2ccccc2c1=O`: the growth was 26.6% with RPMI-8226 leukemia; 110% in the test on OVCAR-5 ovarian; 78.3% with OVCAR-4 ovarian; 102% in the test with SK-OV-3 ovarian; 94.6% in the test on IGROV1 ovarian; 25.8% in the test with OVCAR-3 ovarian. Moreover, the growth is 77.4% in the test with HS 578T breast and 35.5% in the test with NCI/ADR-RES ovarian.
For the molecule `O=C1NC(=NC2CCCCCC2)N/C1=C\c1ccc2ncoc2c1`, the growth in the test with RPMI-8226 leukemia was 35.9%; with OVCAR-8 ovarian it was 27.3%; with OVCAR-5 ovarian it was 50.3%; in the test with OVCAR-4 ovarian it was 62%; with IGROV1 ovarian it was 34.6%; in the test with OVCAR-3 ovarian, -3.02% (active). Also, the growth in the test with HS 578T breast was 42%; in the test with NCI/ADR-RES ovarian, 41.1%.
In the case of `COc1ccccc1[C@H]1C(C(=O)c2ccc(Cl)cc2)C2(N[C@@H]1c1ccccc1)C(=O)Nc1ccccc12` (stereo not given in full), the growth in the test with RPMI-8226 leukemia was 5.12% (active); in the test with OVCAR-5 ovarian, -24.8% (active); in the test with OVCAR-4 ovarian it was 24.8%; in the test on SK-OV-3 ovarian, 16.9%; in the test on IGROV1 ovarian, -3.06% (active); in the test on OVCAR-3 ovarian, -42.7% (active). The growth was -12.9% (active) with HS 578T breast and -69.7% (active) in the test on NCI/ADR-RES ovarian.
For the molecule `CC(=C(c1ccc(OCCN2CCCCC2)cc1)c1ccc(OCCN2CCCCC2)cc1)c1ccccc1`, the growth was -31.3% (active) with RPMI-8226 leukemia; 53.5% in the test on OVCAR-8 ovarian; 46.3% in the test on OVCAR-5 ovarian; 63.8% with OVCAR-4 ovarian; 60.7% in the test with IGROV1 ovarian; 28.3% in the test with OVCAR-3 ovarian. For the same molecule, the values for the growth in the test with HS 578T breast and in the test with NCI/ADR-RES ovarian were 29.5% and 51.6%, respectively.
Take `N#Cc1c(-c2ccc(F)cc2)nc(SCc2ccc([N+](=O)[O-])cc2)nc1N1CCOCC1`: the growth was 80.3% with RPMI-8226 leukemia; 53.1% in the test with OVCAR-8 ovarian; 92.1% with OVCAR-5 ovarian; 57.2% with OVCAR-4 ovarian; 44.5% in the test on SK-OV-3 ovarian; 80.5% in the test on IGROV1 ovarian. Besides, the growth is 69.7% with OVCAR-3 ovarian, 15.6% with HS 578T breast and 41.6% with NCI/ADR-RES ovarian.
For the molecule `COc1ccc([C@H]2C(C(=O)c3ccc(Cl)cc3)C3(N[C@@H]2c2ccccc2)C(=O)Nc2ccc(Br)cc23)cc1` (stereo not given in full), the growth with RPMI-8226 leukemia is -10.6% (active); in the test on OVCAR-5 ovarian, -20% (active); with OVCAR-4 ovarian, 17.2%; with SK-OV-3 ovarian, 22.6%; with IGROV1 ovarian, 7.23% (active); with OVCAR-3 ovarian, -30.8% (active). Moreover, the growth is -7.39% (active) in the test on HS 578T breast and -27.2% (active) with NCI/ADR-RES ovarian.
As for `COc1csc(/C=N/NC(=O)c2[nH]c3ccc(Br)cc3c2-c2ccccc2)c1`, the growth in the test with RPMI-8226 leukemia was 6.04% (active); with OVCAR-5 ovarian it was 17.5%; in the test with OVCAR-4 ovarian it was 30.3%; with SK-OV-3 ovarian, 26.3%; in the test on IGROV1 ovarian, 22%; with OVCAR-3 ovarian, 6.96% (active). Further, the results for the growth with HS 578T breast and with NCI/ADR-RES ovarian were -1.74% (active) and -35.2% (active), respectively.
For the molecule `Cc1ccc(NC(=O)c2ccc(-n3c(=O)[nH]c4ccccc4c3=O)cc2)cc1`, the growth with RPMI-8226 leukemia is 133%; with OVCAR-8 ovarian, 52.9%; with OVCAR-5 ovarian it was 106%; in the test on OVCAR-4 ovarian it was 98.8%; in the test with IGROV1 ovarian, 103%; in the test with OVCAR-3 ovarian, 90.5%. In addition, the growth with HS 578T breast was 78.3%; with NCI/ADR-RES ovarian, 80.2%.
Consider `Cc1nc2c(cnn2-c2ccccc2)c(=O)n1-c1ccc(NC(=O)c2ccc(F)cc2)cc1`, for which the growth is 35.2% in the test on RPMI-8226 leukemia; 97.9% in the test with OVCAR-5 ovarian; 40.1% with OVCAR-4 ovarian; 111% in the test on SK-OV-3 ovarian; 73.5% in the test on IGROV1 ovarian; 85.4% in the test with OVCAR-3 ovarian. Besides, the growth in the test on HS 578T breast is 78.7%; in the test on NCI/ADR-RES ovarian, 42.8%.
For the molecule `COc1cccc(C(N)=Nc2ccc(OCCCCCCn3cncn3)cc2)c1`, the growth is 16% with RPMI-8226 leukemia; 28.2% in the test on OVCAR-5 ovarian; 60.7% with OVCAR-4 ovarian; 29.6% in the test with SK-OV-3 ovarian; 31.4% in the test on IGROV1 ovarian; 16.2% in the test with OVCAR-3 ovarian. Besides, the growth was 26.4% in the test with HS 578T breast and 13.5% in the test on NCI/ADR-RES ovarian.
Take `COc1ccc2nc(Nc3cccc(NC(=O)c4ccc(CN5CCN(C)CC5)c(C(F)(F)F)c4)c3)ccc2c1`: the growth with RPMI-8226 leukemia was -33% (active); with OVCAR-8 ovarian it was -38.1% (active); with OVCAR-5 ovarian it was -75% (active); with OVCAR-4 ovarian, -27.1% (active); with IGROV1 ovarian, -69.8% (active); in the test on OVCAR-3 ovarian it was -36% (active). Also, the growth in the test with HS 578T breast was -23.1% (active); in the test on NCI/ADR-RES ovarian, -37.9% (active).
With `O=C(CSc1ccc(-c2ccc(Cl)cc2)nn1)Nc1ccc(Cl)c(C(F)(F)F)c1`, the growth in the test with RPMI-8226 leukemia is 66.8%; in the test on OVCAR-8 ovarian, 76.4%; in the test with OVCAR-5 ovarian, 79.6%; in the test with OVCAR-4 ovarian, 76.1%; in the test with SK-OV-3 ovarian it was 75.4%; in the test with IGROV1 ovarian, 70.9%. For the same molecule, the growth with OVCAR-3 ovarian was 69.3%; in the test on HS 578T breast, 70.6%; with NCI/ADR-RES ovarian, 27.9%.
In the case of `Cc1ccc([N+](=O)[O-])c(C(=O)Nc2ccc(-c3ccc4c(c3)NC(=O)/C4=C\c3ccc[nH]3)cc2)c1`, the growth in the test with RPMI-8226 leukemia is 31.4%; in the test with OVCAR-8 ovarian it was 25.6%; with OVCAR-5 ovarian, 55%; in the test with OVCAR-4 ovarian it was 34.3%; with IGROV1 ovarian, 53.9%; in the test on OVCAR-3 ovarian, 41.3%. Further, the results for the growth in the test on HS 578T breast and in the test on NCI/ADR-RES ovarian were 67.2% and 38%, respectively.
`COc1ccc2nc(Cl)c(-c3cc(-c4ccccc4)nc(N)n3)cc2c1`: the growth in the test with RPMI-8226 leukemia was -27% (active); with OVCAR-8 ovarian, -68.4% (active); in the test with OVCAR-5 ovarian it was 51.4%; in the test with OVCAR-4 ovarian, 83.7%; in the test with IGROV1 ovarian, 52.5%; with OVCAR-3 ovarian, 12.1%. For the same molecule, the results for the growth with HS 578T breast and with NCI/ADR-RES ovarian were 59.3% and -43.1% (active), respectively.
With `CN1CCc2c(sc3ncnc(N/N=C/c4cn(-c5ccccc5)nc4-c4ccc(Br)cc4)c23)C1`, the growth in the test on RPMI-8226 leukemia is 35.8%; in the test with OVCAR-5 ovarian, 48.5%; in the test on OVCAR-4 ovarian, 51.4%; in the test on SK-OV-3 ovarian, 107%; with IGROV1 ovarian it was 56.7%; with OVCAR-3 ovarian it was 4.8% (active). Besides, the growth with HS 578T breast was 70.1%; in the test on NCI/ADR-RES ovarian, 8.08% (active).
Take `NC(=Nc1ccc(OCCCCCCCCn2ccnn2)cc1)c1ccccc1`: the growth is 24.9% in the test on OVCAR-5 ovarian; 57.1% in the test with OVCAR-4 ovarian; 21.2% in the test with SK-OV-3 ovarian; 28.9% in the test on IGROV1 ovarian; 25.3% with OVCAR-3 ovarian; 40.7% with HS 578T breast.
Regarding `NC1=NC(c2ccccc2Cl)N=C(Nc2nn[nH]n2)N1` (stereo not given), the growth was 99.2% in the test with RPMI-8226 leukemia; 102% in the test with OVCAR-8 ovarian; 118% in the test on OVCAR-5 ovarian; 99.8% in the test on OVCAR-4 ovarian; 115% in the test with IGROV1 ovarian; 107% with OVCAR-3 ovarian. For the same molecule, the growth with HS 578T breast is 103%; in the test on NCI/ADR-RES ovarian, 104%.
For `O=c1oc2ccc(-c3ccc(F)cc3F)cc2c(=O)n1-c1ccc(F)cc1`, the growth in the test with RPMI-8226 leukemia was -26.9% (active); in the test on OVCAR-8 ovarian, 14.7%; with OVCAR-5 ovarian it was 50.8%; in the test on OVCAR-4 ovarian it was 10.8%; in the test with IGROV1 ovarian it was 23.5%; with OVCAR-3 ovarian, 3.4% (active). For the same molecule, the growth was -0.922% (active) in the test on HS 578T breast and -16.9% (active) in the test on NCI/ADR-RES ovarian.
Take `N#Cc1c(Cl)nc(SCc2ccc(F)cc2)nc1-c1ccc(F)cc1`: the growth was 91.4% with RPMI-8226 leukemia; 95.6% in the test with OVCAR-5 ovarian; 95% in the test with OVCAR-4 ovarian; 103% with SK-OV-3 ovarian; 109% in the test on IGROV1 ovarian; 111% with OVCAR-3 ovarian. Also, the growth was 95.2% in the test on HS 578T breast and 86.6% in the test on NCI/ADR-RES ovarian.
